Compounds with a hit are over-represented: about 19% of the library has one in this group of screens.
DT40 TDP1 no CPT: qHTS for Inhibitors of human tyrosyl-DNA phosphodiesterase 1 (TDP1): qHTS in cells in absence of CPT | DT40 Tdp1-/- hTDP1 cells, no CPT, ATP luminescence, 48 h | Potency, µM (doses to about 46.2 µM), inactives show at the top dose activity change, negative = growth inhibition, actives largely listed as inhibitors | 420,000 compounds, 15% hits; further: potency means the concentration at half of the fitted maximal effect; on the % scale 0 is the no-effect control and ±100 the full control effect; nearly all actives have a fitted effect of over 55% in size
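Growth of hTDP1-complemented DT40 Tdp1-knockout cells is measured by ATP luminescence after at least 48 hr compound exposure at 37 °C, with DMSO substituting for the 20 nM CPT used in the parallel screen.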
IL-1B inflam inh: inhibitors of inflammasome signaling (IL-1 beta secretion). THP-1 LPS/ATP IL-1B secretion, AlphaLISA, 16 h; stronger effect = lower value. activity change, % at 57.5 µM. 360,000 compounds, 4.7% hits. AID 743279; in the data active means activity change below about -50%; inconclusive means mostly about -30% to -49%; further: on the % scale 0 is the no-effect control and ±100 the full control effect
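Secreted IL-1B measured by AlphaLISA bead assay after 16 h compound exposure of THP-1 cells; compounds (final up to 57.5 uM) added 1 h before LPS (250 ng/mL) and ATP (1.25 mM) stimulation; lower signal means less secretion.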
BCR signal inh: blocks chronic active B-cell receptor signaling; ABC-DLBCL IkBa-CBG/CBR reporter, luminescence ratio, 4 h; Potency, µM (series often up to 46.1 µM), without a hit: at the top dose activity change, negative = inhibition, usual class: inhibitors; 340,000 compounds, 0.05% hits; AID 493014; active means well fitted inhibition curve with a large enough effect in the signal ratio, with a control signal flat, not every such curve was filed as active; inconclusive means small, poorly fitted or top-dose-only effect, or effect the other way, or a change in a side signal; the % refers to the signal ratio;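 further: potency means the concentration at half of the fitted maximal effect; plate controls were basal doxycycline-induced cells for no effect and cells given 10 µM MG132 for full effect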
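TMD8 ABC-DLBCL cells carrying doxycycline-inducible green luciferase fused to IkappaBalpha plus unfused red luciferase were exposed to compounds (up to 46 uM) for 4 hrs at 37C. Activity came from the overlap-corrected green/red luminescence ratio.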
MCF10A rerep: DNA re-replication induction in MCF 10a cells; MCF 10A DNA re-replication, Hoechst nuclear intensity, 48 h; Potency, µM (titrated, usually from 46.1 µM), inactives show at the highest dose activity, positive = re-replication, usual class: activators; 350,000 compounds, 2.9% hits; AID 624296; further: potency means the concentration at half of the fitted maximal effect; % of control where 0% means no effect; nearly all actives have a fitted effect of over 50% in size
SW480 rerep: induces DNA re-replication in SW480 colon adenocarcinoma cells; SW480 DNA re-replication, Hoechst DNA content imaging, 48 h; Potency, µM (series often up to 46.1 µM), without a hit: top-dose re-replication activation, actives largely listed as activators; 340,000 compounds, 1.8% hits; AID 624297; further: potency means the concentration at half of the fitted maximal effect; % of control where 0% means no effect; nearly all actives have a fitted effect of over 55% in size
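Image-based DNA-content assay: after two days of treatment, nuclei were labelled with the DNA dye Hoechst and imaged, and hits were compounds raising the count of nuclei showing high fluorescence intensity.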
DT40 TDP1 CPT: growth inhibition of DT40 Tdp1-/-;hTDP1 cells with camptothecin (screen for TDP1 inhibitors). chicken DT40 Tdp1-/-;hTDP1 cells + 20 nM CPT, ATP luminescence, 48 h. Potency, µM (highest dose often 46.2 µM), inactives show top-dose activity change, negative = growth inhibition, usual class: inhibitors. 420,000 compounds, 12% hits. AID 686979; further: potency means the concentration at half of the fitted maximal effect; on the % scale 0 is the no-effect control and ±100 the full control effect; nearly all actives have a fitted effect of over 55% in size
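Chicken DT40 Tdp1-/- cells stably complemented with human TDP1 were seeded at 400 cells/well in medium containing 20 nM camptothecin, exposed to pin-transferred compounds, and grown at 37 °C for at least 48 hr. Viability was read as ATP luminescence.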
Active calls of the source: *; ? = inconclusive; . = no result shown; [ ] = remark or other dose. Unless noted, the call rests on the fitted dose curve; in most records, active means well fitted curve in the direction sought with a large enough effect; inconclusive means small, poorly fitted or top-dose-only effect, or another doubt; inactive means no such curve, though single readings can be large; an effect the other way counts as inactive or inconclusive.

SMILES	DT40 TDP1 no CPT	IL-1B inflam inh	BCR signal inh	MCF10A rerep	SW480 rerep	DT40 TDP1 CPT
Cc1cnc(C(=O)Nc2cccc(-c3nnc4n3CCCCC4)c2)cn1	0%	-6	1%	-1%	-7%	-28%
CC(=NNC1=NCCN1)c1cnn(C2=NCCN2)c1C	-16%	5	.	.	.	-12%
O=C(O)c1sccc1Oc1ccc(NS(=O)(=O)c2ccc(Cl)cc2)cc1	-6%	5	?	1%	21%	0%
CC(/C=C1\SC(=S)N(NC(=O)c2ccccc2C)C1=O)=C\c1ccccc1	-19%	5	?	10µM*	-15%	-17%
Cc1ccc(N2CC(C(=O)N3CCC(C(=O)Nc4ccc(Br)cc4)CC3)CC2=O)cc1 (configuration not stated)	?	-61*	-22%	-3%	6%	?
CC(Sc1nnc(-c2ccc(OC(F)F)cc2)n1N)C(=O)NCC1CCCO1 (configuration not stated)	-3%	-4	-2%	1%	-1%	6%
N#Cc1cccc(C#N)c1Oc1ccc(S(=O)(=O)Nc2ccc(Cl)cc2)cc1	16µM*	-30	?	?	-21%	-62%
O=C(Nc1ccc(OC(F)(F)F)cc1)c1nc2ccccc2nc1N1CCCCC1	-15%	.	?	.	.	-25%
COc1ccc(/C=N/n2cnc3c([nH]c4ccc(Br)cc43)c2=O)cc1CN1CCOCC1	?	-88*	-1%	?	?	16µM*
O=C(C[n+]1ccccc1)Nc1ccc(Cl)c([N+](=O)[O-])c1	6%	-18	1%	2%	-1%	1%
Cc1c(C(=O)OCCOc2ccccc2)[nH]c2c1C(=O)CCC2	23µM*	?	?	?	8%	15µM*
Clc1ccc(-n2cc(-c3ccc(Br)cc3)[n+]3c2CCCCC3)cc1	6.5µM*	-15	-27%	6%	?	5.8µM*
C(=C\c1nc2ccccc2[nH]1)/c1ccccc1	16µM*	-9	?	5.2µM*	15µM*	15µM*
O=C(Nc1ccc(Oc2c(F)c(F)c(F)c(F)c2F)cc1)OC1CCN2Cc3ccccc3N=C12 (configuration not stated)	2.3µM*	-95*	17%	13µM*	13µM*	5.2µM*
COc1ccc(CCN2C(=O)C3C4C=CC(C3C2=O)C2C(=O)N(CCc3ccc(OC)c(OC)c3)C(=O)C42)cc1OC (configuration not stated)	?	-4	-11%	2%	3%	10µM*
Cc1ccc(CSCCC(=O)N2CCN(c3cc(C)ccc3C)CC2)cc1	13µM*	.	2%	.	.	23µM*
Cc1cc(C(=O)N(Cc2cc3cc4c(cc3nc2N2CCOCC2)CCC4)CC2CCCO2)c(=O)[nH]c1C (configuration not stated)	-5%	.	.	.	.	5%
OC(c1ccc(F)c(F)c1)c1nc(-c2csc3ccccc23)cs1 (configuration not stated)	?	4	.	.	.	23µM*
c1ccc(C(c2nnnn2Cc2ccco2)N2CCN(c3nc4ccccc4s3)CC2)cc1 (configuration not stated)	15µM*	-13	9%	21%	-4%	?
COc1ccccc1-n1c(SCC(=O)N2CCOCC2)nc2ccccc2c1=O	-20%	-2	1%	-4%	2%	7%
CCOC(=O)CC1(C)NC(C(=O)O)C(C)(C)S1 (configuration not stated)	4%	20	.	1%	0%	2%
O=C(CSc1nc(C2CCCCC2)nc2ccccc12)NCc1ccco1	21µM*	-82*	?	26%	0%	?
Cc1cc(N(CCO)CCO)ccc1C(c1ccc(N(CCO)CCO)cc1C)c1ccccc1Cl	-7%	-68*	17%	?	-5%	-29%
COc1cc2cc3c4c(cc(OC)c(OC)c4c2cc1OC)CCN3C	12µM*	.	.	.	.	11µM*
CCN(CC)CCC(c1ccc2c(c1)OCO2)c1c(OC)cc(OC)c2ccc(=O)oc12 (configuration not stated)	18µM*	-9	-4%	-2%	-13%[9.22 µM]	13µM*
SMILES	DT40 TDP1 no CPT	IL-1B inflam inh	BCR signal inh	MCF10A rerep	SW480 rerep	DT40 TDP1 CPT
CCCc1nc2ccc(Br)cn2c1Cc1cccc(Cl)c1	4.6µM*	13	.	.	.	6.5µM*
O=C(CSc1nnc(-c2ccccc2)c(-c2ccccc2)n1)NCC1CCCO1 (configuration not stated)	?	-29	-2%	11%	-2%	-6%
O=C(N/C(=C\c1ccco1)C(=O)N1CCCC1CO)c1ccccc1 (configuration not stated)	-1%	-4	-15%	7%	-2%	-8%
CC(C)NC(=O)c1cc(C2CCCCN2C(=O)c2ccc(Cl)cc2)on1 (configuration not stated)	-11%	-9	.	.	.	-29%
CN(Cc1nc2ccccc2c(=O)[nH]1)C(=O)c1cc(C2CC2)nn1-c1ccccc1	?	22	?	0%	9%	13µM*
Cc1ccc(CSc2nc3c(cc2C#N)CCC3)cc1	-2%	0	-4%	-6%	14%[9.22 µM]	-9%
Cc1ccccc1C(=O)Nc1cc(S(=O)(=O)N2CCCCC2)ccc1N1CCN(C)CC1	-44%	-27	-2%	-13%	13%	-10%
O=C(/C=C/c1ccc([N+](=O)[O-])cc1)OCC(=O)N1CCOCC1	-3%	-1	4%	18µM*	1%	-20%
COC(=O)c1c(C)sc(-c2c(-c3ccc(F)cc3)[nH]c3[nH]c(=O)[nH]c(=O)c23)c1O	-12%	.	.	.	.	-1%
Cc1nc2cc(Cl)ccc2c(=O)n1Cc1ccncc1	-1%	-4	-3%	0%	-6%	2%
Cc1ccc(OCC(=O)NC(=S)Nc2ccccn2)c(Br)c1	-6%	56	?	0%	0%	-9%
O=C1NC(=O)C2(C=C(c3ccccc3)C(O)(c3ccccc3)C2)N1 (configuration not stated)	-15%	9	.	-1%	0%	-9%
CCOc1ccc(NC(=O)C2CCCN(c3nnc(C)c4c(C)n(-c5ccccc5)nc34)C2)cc1 (configuration not stated)	-15%	.	.	.	.	-11%
CCCn1c2ccccc2c2cnn(CC(=O)NC3CCCCC3C)c(=O)c21 (configuration not stated)	18µM*	13	3%	-7%	-7%	?
Cc1cc(Br)cn2c(Cc3cccc(F)c3)c(C3CCCCC3)nc12	?	0	.	.	.	?
CC1CC(CCC(=O)NC(=S)Nc2ccc(S(N)(=O)=O)cc2)C(=O)O1 (configuration not stated)	-2%	-5	6%	0%	-16%	-4%
COc1ccc(-n2c(CCNC(=O)c3ccc(-c4cccc(F)c4)cc3)nnc2SC)cc1	?	.	.	.	.	-1%[9.04 µM]
COc1cccc(-n2c(-c3ccccc3F)nc3c(cnn3-c3ccc(C)cc3)c2=O)c1	12µM*	.	.	.	.	16µM*
